Assay outcomes from PubChem.
pPAFAH FP inh – pPAFAH enzyme inhibitors, primary screen, biochemical, fluorescence polarization, human | Platelet-activating factor acetylhydrolase (Homo sapiens), Q13093 | inhibition, % at 3.39 µM | recombinant pPAFAH, FP-rhodamine probe fluorescence polarization | AID 463082, 2010 | hit rate 1.5% among 330,000;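 active = inhibition above the mean inhibition across the screen plus 3 SD, cut at about 25% in these data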;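 note: inhibitors block binding of the rhodamine activity-based probe so polarization drops; 0% = enzyme with DMSO and 100% = wells lacking pPAFAH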
Target sequence (Q13093 whole entry, looked up): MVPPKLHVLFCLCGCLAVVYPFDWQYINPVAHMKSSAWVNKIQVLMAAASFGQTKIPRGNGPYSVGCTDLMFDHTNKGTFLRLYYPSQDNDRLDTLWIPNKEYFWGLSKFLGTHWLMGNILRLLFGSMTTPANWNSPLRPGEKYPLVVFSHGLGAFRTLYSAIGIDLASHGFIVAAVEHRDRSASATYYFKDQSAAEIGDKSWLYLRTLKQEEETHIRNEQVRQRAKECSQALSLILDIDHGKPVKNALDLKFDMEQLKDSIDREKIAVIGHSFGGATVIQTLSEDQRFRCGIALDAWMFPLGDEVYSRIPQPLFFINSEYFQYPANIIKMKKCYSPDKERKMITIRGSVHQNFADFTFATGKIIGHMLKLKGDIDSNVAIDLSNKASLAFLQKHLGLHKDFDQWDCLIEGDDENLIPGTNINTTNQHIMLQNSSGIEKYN
Fh CTSL1 inh – Fasciola hepatica cathepsin L1 inhibitors, primary screen, counter-screen for PFM18AAP inhibitor project, biochemical, QFRET, fluorogenic peptide substrate; recombinant F. hepatica cathepsin L1, Z-Leu-Arg-MCA fluorescence; inhibition, % at 5.96 µM; hit rate 0.49% among 300,000;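 active = inhibition above the mean of all tested compounds plus 3 SD, set per screening campaign, cut at about 17% in these data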;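 note: 0% = plate median of test compound wells and 100% = 1 µM Z-Phe-Ala-diazomethylketone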
PAFAH1B2 inh – PAFAH1B2 enzyme inhibitors, primary screen, biochemical, fluorescence polarization, human; Platelet-activating factor acetylhydrolase IB subunit alpha2 (Homo sapiens), P68402; recombinant PAFAH1B2, FP-rhodamine activity probe; inhibition, % at 3.39 µM; hit rate 1.2% among 340,000; AID 492953, 2010;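 active = inhibition above the mean of all tested compounds plus 3 SD, cut at about 24% in these data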;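 note: 0% = enzyme with DMSO and 100% = wells lacking PAFAH1B2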
PAFAH2 FP inh – PAFAH2 enzyme inhibitors, primary screen, biochemical, fluorescence polarization, human; AID 492956, 2010; hit rate 0.99% among 340,000; inhibition, % at 3.39 µM; Platelet-activating factor acetylhydrolase 2, cytoplasmic (Homo sapiens), Q99487; recombinant PAFAH2, FP-rhodamine activity probe;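 active = inhibition above the mean over all tested compounds plus 3 SD, cut at about 30% in these data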;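 note: inhibitors block probe labeling of enzyme so polarization drops; 0% = enzyme with DMSO and 100% = wells lacking PAFAH2 protein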
PAFAH1B3 FP inh – PAFAH1B3 enzyme inhibitors, primary screen, biochemical, fluorescence polarization, human | recombinant PAFAH1B3, FP-rhodamine probe | Platelet-activating factor acetylhydrolase IB subunit alpha1 (Homo sapiens), Q15102 | hit rate 0.28% among 340,000 | AID 492972, 2010 | inhibition, % at 3.39 µM;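 active = inhibition above the screen-wide average of all tested compounds plus 3 SD, cut at about 25% in these data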;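 note: 0% = enzyme with DMSO only and 100% = wells lacking PAFAH1B3 protein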
PP5 inh – PP5 phosphatase inhibitors, primary screen, biochemical, fluorescence; Serine/threonine-protein phosphatase 5 (Homo sapiens), P53041; hit rate 0.18% among 320,000; inhibition, % at 6.7 µM; purified PP5c, OMFP substrate fluorescence;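 active = inhibition above the campaign's mean inhibition across all tested compounds plus 3 SD, cut at about 9.5% in these data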;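 note: 0% = DMSO only and 100% = 100 µM cantharidin control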
Starred values were filed as active, the others as inactive; nt = no result shown. Shown are actives, neighbours in structure and some others; about 3% of the full set was active somewhere.

SMILES	pPAFAH FP inh	Fh CTSL1 inh	PAFAH1B2 inh	PAFAH2 FP inh	PAFAH1B3 FP inh	PP5 inh
Cc1ccc(C)c(S(=O)(=O)Nc2cc3c4c(c2)CCC(=O)N4CCC3)c1	11	0	3	-4	1	4
Cc1ccc(C)c(NC(=O)CSc2nnc([C@@H](N)Cc3ccccc3)o2)c1	0	18*	2	-6	5	-1
CCN(CC)c1ccc(C(=O)OCC(=O)NCC2CCCO2)cc1 (configuration not stated)	32*	4	5	73*	0	0
Cc1cc2c(cc1S(=O)(=O)Nc1ccc(OC(F)(F)F)cc1)OCC(=O)N2	34*	-1	14	2	8	4
O=C(CNC1CCCCCC1)Nc1ccc(N2CCCC2)cc1	5	-2	nt	nt	nt	2
COc1ccccc1C(=O)Nc1ccc(OCC(=O)N2CC(C)CC(C)C2)cc1 (configuration not stated)	-3	nt	-3	4	3	1
O=C(COC(=O)COc1ccc(Br)cc1)NCc1ccccc1	14	nt	9	1	8	1
COc1cc(-c2nc(-c3ccc4c(c3)-c3ccccc3S4(=O)=O)c(-c3ccccc3)[nH]2)cc(OC)c1O	27*	1	3	-2	22	3
Cc1ccc(Nc2nnc(SC/C(O)=C(\C#N)c3nc4ccccc4[nH]3)s2)c(C)c1	29*	4	21	-1	8	1
CN(C)c1ccc(C(=O)OCC(=O)Nc2cccc(S(=O)(=O)N3CCCC3)c2)cc1	27*	nt	5	86*	3	nt
O=C1/C(=C/c2ccc(N3CCOCC3)o2)SC(=Nc2ccccc2)N1CCc1c[nH]c2ccccc12	6	18*	7	-13	4	5
O=C(O)c1ccc(/C=N\Nc2ccc(S(=O)(=O)N3CCOCC3)cc2[N+](=O)[O-])cc1	-3	0	0	6	8	1
Cc1ccc(C)c(CN2C(=O)CSc3ccc(C(=O)NCCN4CCOCC4)cc32)c1	3	10	-1	-11	12	3
O=C(CSc1nnc(C2CC2)n1Cc1ccccc1)N1CCNC1=O	-4	nt	7	8	11	nt
CCOC(=O)C1CCN(CC(=O)Nc2cc(S(=O)(=O)N3CCCCC3)ccc2Cl)CC1	nt	nt	3	2	-6	nt
Cc1cccn2c(=O)c3cc(C(=O)NC4CCCC4)sc3nc12	1	4	2	-1	6	1
NC1=NC(=O)/C(=C/c2ccc(Br)cc2)S1	6	2	2	2	2	0
O=C1C=C(NCc2ccccc2)c2ccccc2C1=O	nt	nt	27*	53*	60*	nt
NC(=O)c1c(NC(=O)c2cccc(N3C(=O)CCC3=O)c2)sc2c1CCCCC2	3	2	7	-1	-2	0
Cc1ccc(-c2csc(NC(=O)c3cccc([N+](=O)[O-])c3)n2)cc1	4	0	2	3	6	1
CCc1cccc(NS(=O)(=O)c2csc(C(N)=O)c2)c1	8	-2	6	-6	2	1
O=C(CCn1c(=S)oc2ccccc21)Nc1cc([N+](=O)[O-])ccc1F	5	6	2	2	8	-1
CC(=O)NS(=O)(=O)c1ccc(NS(=O)(=O)c2ccc3ccccc3c2)cc1	-1	-3	29*	-5	15	2
Cc1ccc(C(=O)NCC(=O)Nc2ccncc2)s1	-3	-1	0	-1	-2	0
O=C(O)c1cccc(S(=O)(=O)Nc2ccc(N3CCCCC3)cc2)c1	27*	nt	5	-2	16	nt
SMILES	pPAFAH FP inh	Fh CTSL1 inh	PAFAH1B2 inh	PAFAH2 FP inh	PAFAH1B3 FP inh	PP5 inh
COc1cc(/C=C/C(=O)OCC(=O)c2ccc(OC(F)F)cc2)ccc1O	8	nt	8	12	5	nt
C=CCOc1ccc(CN(C)C(=O)CNC(=O)c2ccc(-c3ccccc3)cc2)cc1	3	4	-2	0	-11	3
CCOC(=O)c1sc(N(Cc2ccccc2)C(=O)CCl)nc1C	-3	22*	2	-5	-6	-1
O=C(O)CCN1C(=O)C2C3CC(C2C1=O)C1C(c2ccccc2)c2sc(=O)[nH]c2SC31 (configuration not stated)	1	-2	84*	10	8	3
C=CCNC(=O)c1onc(CSc2ccc(Cl)cc2)c1C(=O)NCC=C	0	0	25*	-8	-5	1
Cc1ccc([N+](=O)[O-])cc1NC(=S)NCCc1ccccc1	5	58*	6	1	-3	2
COCC(=O)Nc1ccc([N+](=O)[O-])cc1OC	-2	7	-3	0	5	-3
Cc1ccc(S(=O)(=O)NC(CC(C)C)C(=O)N2CCN(C/C=C/c3ccccc3)CC2)cc1 (configuration not stated)	-2	nt	1	-5	2	7
CC(C)CCNC(=O)NC(=O)COC(=O)CNC(=O)C1CCCCC1	3	26*	1	-10	5	-1
COc1ccc(OCc2nnc(SCC(=O)NC3CC4CCC3C4)o2)cc1 (configuration not stated)	4	-8	6	-6	0	-1
CCCCC[C@@H]1C=C(C(=O)O)[C@H](c2ccc(F)cc2)N1S(=O)(=O)c1ccc(C)cc1	-1	nt	25*	15	6	nt
CCCN(C(=O)COC(=O)c1nc2nc(C)cc(C)n2n1)C1CCS(=O)(=O)C1 (configuration not stated)	-2	nt	-2	-4	1	3
O=C(NN=C1CCCC1)c1cc(Br)ccc1O	30*	4	2	5	1	0
CCOC(=O)[C@H]1[C@H]2COc3ccc(C)cc3[C@@H]2N2C(=O)CN(C)C(=O)[C@@]12C	nt	nt	4	-4	8	nt
COc1cccc(-c2coc3c(C)c4oc(=O)c(CCC(=O)O)c(C)c4cc23)c1	25*	6	6	10	1	3
O=C1C(Cl)=C(NCc2cccnc2)C(=O)c2ccccc21	2	27*	8	7	19	2
CC(=O)Oc1oc(-c2ccccc2)nc1C=Nc1ccc(N(C)C)cc1	5	18*	4	-1	8	1
Cc1cccc(N(C)C(=O)COc2cc(=O)n(C)c3ccccc23)c1	34*	1	4	-3	8	-1
Cc1ccc(C(=O)O)cc1-c1ccc(/C=C2/NC(=O)N(c3ccccc3)C2=O)o1	29*	1	9	20	12	0
